Measurements as given in PubChem BioAssay (NCI).
The panel holds about 79,000 compounds, 15% with a hit somewhere; the sample as a whole holds those more often. Activity calls are given as the source filed them. Cut-off read from the data, not from the text of the source: active = growth inhibition above about 70%; inactive = the rest.

Tests used:
[1] = NCI Yeast Anticancer Drug Screen. Data for the rad52 strain (AID 147);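 note: 0% = growth of vehicle-treated control cultures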; conditions: S. cerevisiae rad52 mutant growth inhibition, active compounds read high
Method in brief: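 Screen used a yeast mutant impaired in DNA repair. After compound exposure, growth was measured. Values reflect inhibition compared with vehicle-treated cells.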

[2] = NCI Yeast Anticancer Drug Screen. Data for the wt1 strain (AID 149);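 note: 0% = growth of vehicle-treated wt1 cultures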; conditions: S. cerevisiae wt1 strain (SPY 50644) growth inhibition, active compounds read high
Method in brief: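 Using yeast strain wt1, compound-induced growth inhibition was determined against vehicle-treated cultures.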

[3] = NCI Yeast Anticancer Drug Screen. Data for the rad50EPP+ strain (AID 151);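 note: 0% = growth of vehicle-treated control cultures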; conditions: S. cerevisiae rad50 mutant strain, active compounds read high
Method in brief: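 Exposing the rad50EPP+ strain to each compound, growth was compared with vehicle-only cultures to give inhibition.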

[4] = NCI Yeast Anticancer Drug Screen. Data for the mgt1 strain (AID 153); conditions: S. cerevisiae mgt1 mutant growth inhibition, active compounds read high
Method in brief: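 Genetically defined yeast (mgt1) treated with compound; inhibition of growth expressed against vehicle-treated controls.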

[5] = NCI Yeast Anticancer Drug Screen. Data for the rad50 strain (AID 155);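 note: 0% = growth of vehicle-only cultures of the same strain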; conditions: S. cerevisiae rad50 strain growth inhibition, active compounds read high
Method in brief: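 Relative growth inhibition (compound vs vehicle) was measured in yeast with a defined repair-gene alteration.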

[6] = NCI Yeast Anticancer Drug Screen. Data for the mec2-1 strain (AID 157); conditions: S. cerevisiae mec2-1 strain, active compounds read high
Method in brief: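 Readout is yeast growth inhibition, normalised to vehicle-treated controls, in the mec2-1 strain exposed to compound.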

[7] = NCI Yeast Anticancer Drug Screen. Data for the rad14 strain (AID 159);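 note: 0% = growth of vehicle-treated control cultures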; conditions: S. cerevisiae rad14 strain growth inhibition, active compounds read high
Method in brief: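 Screen for anticancer potential: a yeast strain altered in DNA damage repair is grown with compound, and reduced growth is quantified against vehicle controls.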

[8] = NCI Yeast Anticancer Drug Screen. Data for the sgs1 mgt1 strain (AID 161);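 note: 0% = growth of cultures given vehicle only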; conditions: S. cerevisiae sgs1 mgt1 strain, active compounds read high
Method in brief: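 This yeast growth screen uses a strain with defined DNA-repair lesions; compound-treated growth is compared with vehicle-treated growth.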

[9] = NCI Yeast Anticancer Drug Screen. Data for the CLN2oe strain (AID 163);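 note: 0% = growth of vehicle-only control cultures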; conditions: S. cerevisiae CLN2oe strain, active compounds read high
Method in brief: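 Values reflect how much compound exposure reduced yeast growth, referenced to vehicle-exposed cells. Assay organism is a strain with a defined genetic change affecting cell-cycle control.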

[10] = NCI Yeast Anticancer Drug Screen. Data for the cln2 rad14 strain (AID 165);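 note: 0% = growth equal to vehicle treated cultures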; conditions: S. cerevisiae cln2 rad14 strain, active compounds read high
Method in brief: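 Relative to vehicle controls, growth inhibition of compound-treated cln2 rad14 yeast was recorded.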

[11] = NCI Yeast Anticancer Drug Screen. Data for the bub3 strain (AID 167); conditions: S. cerevisiae bub3 mutant strain, active compounds read high
Method in brief: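 Screening used yeast with an engineered genetic alteration affecting cell cycle control. Compound-exposed cultures were compared with vehicle cultures, and reduced growth was taken as inhibition.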

[12] = NCI Yeast Anticancer Drug Screen. Data for the wt2 strain (AID 169);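 note: 0% = growth of vehicle-treated yeast cultures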; conditions: S. cerevisiae wt2 strain growth inhibition, active compounds read high
Method in brief: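 Values express reduction in yeast growth under compound treatment, referenced to vehicle-treated cells.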

[13] = NCI Yeast Anticancer Drug Screen. Data for the mlh1 strain (AID 171);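 note: 0% = growth of vehicle-treated control cultures of the same strain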; conditions: S. cerevisiae mlh1 strain growth inhibition, active compounds read high
Method in brief: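 Steps: expose the defined-mutant yeast strain to compound; expose a parallel culture to vehicle; measure growth; express compound effect as inhibition relative to the vehicle culture.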

[14] = NCI Yeast Anticancer Drug Screen. Data for the sgs1 strain (AID 173);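 note: 0% = growth of vehicle-only control cultures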; conditions: S. cerevisiae sgs1 mutant, active compounds read high
Method in brief: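 Treat defined-mutant yeast with compound; measure growth; calculate inhibition relative to vehicle-treated cells.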

[15] = NCI Yeast Anticancer Drug Screen. Data for the mlh1 rad18 strain (AID 175); conditions: S. cerevisiae mlh1 rad18 strain growth inhibition, active compounds read high
Method in brief: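 Test agents were incubated with a yeast strain of defined genotype (DNA damage repair defect). Inhibition of growth was derived by comparison with vehicle-exposed cultures.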

[16] = NCI Yeast Anticancer Drug Screen. Data for the rad18 strain (AID 177); conditions: S. cerevisiae rad18 mutant growth inhibition, active compounds read high
Method in brief: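 A genetically defined yeast mutant impaired in DNA damage repair was treated with test compounds, then its growth was measured against cultures receiving vehicle alone.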

[17] = at 5.0 µM (retest, dose inferred, filed as 0.5)
[18] = at 50.0 µM (retest, dose inferred, filed as 5.0)

Measured: growth inhibition

CCCCCCNCCCNc1c2cc(OC)ccc2nc2cccc([N+](=O)[O-])c12
inactive: [1]; at 1.2 µM 8% | [1]; at 3.7 µM 25% | [2]; at 1.2 µM 1% | [2]; at 3.7 µM 1% | [2]; at 11.0 µM 9% | [2]; at 33.0 µM 59% | [3]; at 1.2 µM 2% | [3]; at 3.7 µM 5% | [3]; at 11.0 µM 20% | [3]; at 33.0 µM 60% | [4]; at 1.2 µM 0% | [4]; at 3.7 µM 0% | [4]; at 11.0 µM 10% | [5]; at 1.2 µM 5% | [5]; at 3.7 µM 15% | [5]; [17] 35% | [5]; at 11.0 µM 66% | [6]; at 1.2 µM -1% | [6]; at 3.7 µM 4% | [6]; [17] 9% | [7]; at 1.2 µM 7% | [7]; at 3.7 µM 55% | [9]; at 1.2 µM -8% | [9]; at 3.7 µM -13% | [9]; at 11.0 µM -9% | [9]; at 33.0 µM 53% | [11]; at 1.2 µM -6% | [11]; at 3.7 µM -13% | [11]; [17] -3% | [11]; at 11.0 µM -18% | [11]; at 33.0 µM 34% | [12]; at 1.2 µM 0% | [12]; at 3.7 µM 0% | [12]; at 11.0 µM 12% | [13]; at 1.2 µM 4% | [13]; at 3.7 µM 2% | [13]; at 11.0 µM 16% | [14]; at 1.2 µM 21% | [14]; at 3.7 µM 65%
active: [1]; at 11.0 µM 73% | [1]; at 33.0 µM 93% | [1]; at 100.0 µM 97% | [2]; at 100.0 µM 96% | [3]; at 100.0 µM 92% | [4]; at 33.0 µM 81% | [4]; at 100.0 µM 98% | [5]; at 33.0 µM 92% | [5]; [18] 97% | [5]; at 50.0 µM 94.6% | [5]; at 100.0 µM 96% | [6]; at 11.0 µM 73% | [6]; at 33.0 µM 94% | [6]; [18] 98% | [6]; at 50.0 µM 96.4% | [6]; at 100.0 µM 99% | [7]; at 11.0 µM 96% | [7]; at 33.0 µM 99% | [7]; at 100.0 µM 99% | [8]; [17] 88% | [8]; [18] 97% | [8]; at 50.0 µM 95.7% | [9]; at 100.0 µM 96% | [10]; [17] 77% | [10]; [18] 99% | [10]; at 50.0 µM 98.8% | [11]; [18] 96% | [11]; at 50.0 µM 92.7% | [11]; at 100.0 µM 95% | [12]; at 33.0 µM 81% | [12]; at 100.0 µM 98% | [13]; at 33.0 µM 86% | [13]; at 100.0 µM 98% | [14]; at 11.0 µM 88% | [14]; at 33.0 µM 95% | [14]; at 100.0 µM 98% | [15]; [17] 73% | [15]; [18] 97% | [15]; at 50.0 µM 97.2% | [16]; at 1.2 µM 89% | [16]; at 3.7 µM 93% | [16]; at 11.0 µM 93% | [16]; at 33.0 µM 95% | [16]; at 100.0 µM 98%
